# Source: PubChem
# D2 ag-1 – activates the human D2 dopamine receptor. P14416. HEK293 T-REx D2 cells, calcium flux agonist mode. activation, % at 2 µM. 340,000 tested, 0.53% active;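 active = activation over 3 SD above normal in the single-dose calcium agonist read, cut at about 30% in these data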; note: 0% is about no effect
# Target sequence (P14416 whole entry, looked up): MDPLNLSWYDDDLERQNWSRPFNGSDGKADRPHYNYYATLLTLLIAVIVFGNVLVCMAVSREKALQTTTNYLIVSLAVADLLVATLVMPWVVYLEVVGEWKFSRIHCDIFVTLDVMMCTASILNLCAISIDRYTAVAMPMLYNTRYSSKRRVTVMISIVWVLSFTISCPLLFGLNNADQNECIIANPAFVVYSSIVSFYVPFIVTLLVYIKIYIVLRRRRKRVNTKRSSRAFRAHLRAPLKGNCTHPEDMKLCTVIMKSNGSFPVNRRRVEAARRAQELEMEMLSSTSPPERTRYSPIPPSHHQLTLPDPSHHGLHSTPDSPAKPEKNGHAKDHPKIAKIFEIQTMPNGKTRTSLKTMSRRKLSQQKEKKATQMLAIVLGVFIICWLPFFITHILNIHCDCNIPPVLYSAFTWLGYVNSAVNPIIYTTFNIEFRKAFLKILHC
#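 Tetracycline-induced HEK293 Trex cells with D2 receptor force-coupled to calcium signaling, plated overnight at 30 C and loaded with no-wash calcium dye. Calcium flux read kinetically for 180 s after compound addition; responses flag agonists.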
# D2 PAM-1 – positive allosteric modulators of human D2 dopamine receptor | P14416 | HEK293 T-REx D2, calcium flux, EC20 dopamine potentiation | potentiation, % at 10 µM | 340,000 tested, 0.34% active | AID 485347;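 active = potentiation over 3 SD above the plate norm, cut at about 30% in these data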; note: 0% is about no effect
#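 Tetracycline-induced HEK293 T-REx cells force-coupled to calcium signalling expressed D2; compounds were pin-added after a 10 s baseline, read kinetically 180 s, then an EC20 dopamine challenge followed with a further 180 s calcium read.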
# D2 ag-2 – human D2 receptor agonism in beta-arrestin assay; P14416; activation, % (test concentration not listed); DiscoveRx PathHunter D2 beta-arrestin, luminescence, 90 min; 100% = 57 uM dopamine signal; 360,000 tested, 0.084% active; in the data active = activation above about 40%
#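 DiscoveRx PathHunter D2 beta-arrestin cells (2,100/well) attached overnight, then compound-stimulated 90 min at 37 C in HBSS/10 mM HEPES/0.1% Tween-20 buffer; beta-galactosidase complementation read by luminescence after 1 h at ambient temperature. Dopamine 57 uM final (EC100) as control.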
# D2 PAM-2 – human D2 receptor positive allosteric modulation. P14416. DiscoveRx D2 beta-arrestin cells, luminescence, 90 min; 100% = 57 uM dopamine signal. potentiation, % (test concentration not listed). 360,000 tested, 0.23% active. AID 624464; in the data active = potentiation above about 50%
#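 D2 cells co-treated with compound plus 50 nM dopamine (EC20) for 90 min at 37 deg C to detect potentiation. Beta-arrestin recruitment was read as enzyme-fragment luminescence after 1 h at ambient temperature. Full response was set by 57 uM dopamine.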
# D2 antag – D2 dopamine receptor (human) antagonism. P14416. HEK293 TREx D2 cells, calcium flux, dopamine EC80. inhibition, % at 10 µM. 340,000 tested, 2% active; in the data active = inhibition above about 30%; inactive = below that, where a call was filed; note: 0% is about no effect
#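 Read-out: kinetic calcium fluorescence (1 cycle/s) in inducible HEK293 T-REx D2 cells after an EC80 dopamine addition that followed 180 s compound preincubation. Loss of the dopamine response indicates antagonism.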
# LDHA inh – inhibitors of human lactate dehydrogenase A; P00338; purified LDHA, NADH/diaphorase-resazurin fluorescence; hits give low values; activity change, % (values are at about 110 or 230 µM); 480,000 tested, 0.15% active; AID 1347041; in the data active = activity change below about -30%;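 note: plate controls were DMSO wells for no effect and wells without enzyme for full effect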
#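 Remaining NADH was detected by diaphorase (0.133 mg/mL) converting 37 µM resazurin to fluorescent resorufin, read at 0 and 20 minutes. The preceding 5-minute room-temperature reaction used 2 nM LDHA, 0.2 mM sodium pyruvate and 0.06 mM NADH at pH 7.4.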
# * = called active by the depositor; ? = inconclusive; · = no result given; ! = not active in a repeat. Shown are actives, neighbours in structure and some others; about 2.1% of the full set was active somewhere.
SMILES,D2 ag-1,D2 PAM-1,D2 ag-2,D2 PAM-2,D2 antag,LDHA inh
CNc1snc(C)c1C(=O)OCC(=O)N(C)Cc1ccccc1,0,-7,?,3,35*,-3
O=P1(O)C=C(c2ccccc2)OC(c2ccccc2)=C1,·,11,1,-11,·,-5
CN(C)CCNC(=S)Nc1cccc(Cl)c1,0,-17,-1,-30,-27,-4
O=C(CCCCl)N1CCc2[nH]c3ccccc3c2C1,19,-17,10,-26,32*,6
Cc1ccc(S(=O)(=O)n2cc(-c3ccccc3)c(N)n2)cc1,-1,-3,-2,-8,4,0
Cc1cc(C)cc(NC(=O)C2CCN(c3cnccn3)CC2)c1,-1,-38,-8,-5,33*,-3
Cc1[nH]c2ccc(C(=O)NCCCN3CCCCCC3)cc2c1C,1,-13,2,-38,62*,0
Cc1ccc(NC(=O)Cc2nc(-c3c[nH]c(C(=O)N4CCCC4)c3)cs2)cc1,·,·,·,·,·,2
CCCNc1nc2c(c(=O)n(C)c(=O)n2C)n1CC,·,·,·,·,·,10
c1csc(CNCCCN2CCOCC2)c1,0,3,1,2,8,-1
CC(C)N(C(=O)COC(=O)[C@@H]1CC(O)CN1S(=O)(=O)c1ccc(C(C)(C)C)cc1)C(C)C (stereo not given in full),2,-7,-2,-6,38*,2
O=C(CSc1nnc(C2CC2)n1C1CC1)c1c[nH]c(C(=O)N2CCCC2)c1,·,·,·,·,·,-32*
CCc1nc2ccccc2c(C(=O)OCC(=O)NC23CC4CC(CC(C4)C2)C3)c1C,·,·,·,·,·,-7
Cc1ccccc1NS(=O)(=O)c1ccc(C)c(C(=O)N(C)Cc2ccccc2)c1,·,·,·,·,·,-5
Cc1cc(OCCOCCN(C)C)ccc1Cl,1,-2,-2,-4,0,-6
Cc1ccc(C(NC(N)=O)c2ccccc2)cc1 (stereo not given),0,5,1,-2,40*,1
CN(CCCNC(=O)c1ccc(/C=N/O)nc1)CCCN(C)Cc1ccccc1,0,-9,1,8,6,2
COc1ccccc1N1CCN(C2CCN(C3CCC(c4ccccc4)CC3)CC2)CC1 (stereo not given),-1,-26,·,·,45*,·
Cc1ccc2[nH]c(=O)c(CN(CCO)Cc3nnnn3Cc3ccccc3)cc2c1,·,·,·,·,·,-23
O=C(CSCc1ccc([N+](=O)[O-])cc1)N/N=C/c1ccco1,·,·,·,·,·,7
S=C(NCc1ccc(Cl)cc1)NC1CCN(Cc2ccccc2)CC1,2,-27,7,-20,71*,1
Cc1cc(NC(=O)C2CCN(S(=O)(=O)Cc3ccccc3)CC2)ccc1-n1cnnn1,1,1,-2,6,30*,-2
O=C(NC1CCCCC1)c1cc(-c2ccc(F)cc2)on1,-2,39*,-3,1,6,-10
Cc1cc2oc(C(=O)Nc3nnc(CC(C)C)s3)cc(=O)c2cc1C,·,·,·,·,·,-2
CCCn1c(CN2CCCCCC2)nc2cc(NC(=O)c3ccccc3)ccc21,·,·,·,·,·,4
SMILES,D2 ag-1,D2 PAM-1,D2 ag-2,D2 PAM-2,D2 antag,LDHA inh
CCOC(=O)N1CCN(C(=O)Nc2ccccc2)CC1,0,-2,-2,-3,31*,-5
CC(=O)c1ccc(-c2cccc(Cl)c2Cl)o1,·,·,·,·,·,-3
CCN(CC)S(=O)(=O)c1ccc2c(c1)nc(SCC(=O)NC1CC1)n2-c1ccccc1OC,1,·,-2,-5,51*,-1
COc1cc(-c2c(C#N)c(N)nc3c2CN(C)CC3)cc(OC)c1OC,·,·,·,·,·,1
CCC(Oc1ccccc1)C(=O)Nc1ccccc1C(=O)N1CCCCC1 (stereo not given),0,-14,-2,69*,-13,-5
O=C(CCN1CCN(c2ccc(Cl)cc2)CC1)Nc1ccccc1F,27,-22,-2,-24,36*,-4
Cc1cc(C)n(-c2ccc(C(=O)N3CCN(S(=O)(=O)c4ccc(Cl)cc4)CC3)cc2)n1,-1,-28,1,-1,11,-1
